Reference: PubChem BioAssay AID652105 (National Center for Advancing Translational Sciences (NCATS), 2013)
Out of some 330,000 compounds screened, about 4,100 (1.2%) were called active. Another 2% or so got no clear call; they are omitted. The calls were made as follows: active = max response of -50% or lower; inconclusive = between -30% and -50%; inactive = -30% or higher. The entries come from a sample that favours actives as a whole.

What follows are compounds tested against Phosphatidylinositol 5-phosphate 4-kinase type-2 alpha (Homo sapiens) (UniProt P48426) (assay: qHTS for Inhibitors of phosphatidylinositol 5-phosphate 4-kinase (PI5P4K)). Conditions: PI5P4Kalpha enzyme, ADP-Glo luminescence, 60 min; active compounds read low.
Procedure, shortened: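 Reactions run in 0.038 M HEPES pH 7.4, 0.28 mM EGTA, 0.1% CHAPS and 5% DMSO, with PI5P4Kalpha, substrate, compound and 5 microM ATP final, one hour at room temperature. Readout is ADP-Glo luminescence.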
% is scaled to controls: 0 for no effect and ±100 for the full control effect.
Also: value at the top dose of about 77 µM.

Phosphatidylinositol 5-phosphate 4-kinase type-2 alpha (Homo sapiens), sequence (P48426 whole entry, looked up): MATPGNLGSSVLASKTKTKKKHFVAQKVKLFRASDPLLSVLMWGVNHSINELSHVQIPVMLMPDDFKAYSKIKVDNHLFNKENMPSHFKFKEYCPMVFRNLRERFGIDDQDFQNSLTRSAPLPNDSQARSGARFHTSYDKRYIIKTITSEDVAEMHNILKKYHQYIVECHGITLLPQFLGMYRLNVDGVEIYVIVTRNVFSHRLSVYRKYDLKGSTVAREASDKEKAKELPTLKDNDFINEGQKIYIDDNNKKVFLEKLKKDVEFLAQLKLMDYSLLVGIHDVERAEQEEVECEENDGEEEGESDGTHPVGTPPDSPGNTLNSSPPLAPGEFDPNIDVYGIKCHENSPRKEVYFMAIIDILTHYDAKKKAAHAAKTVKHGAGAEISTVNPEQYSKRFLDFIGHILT

Row | Structure (SMILES) | max response
1 | COc1cccc(-c2cc(NC(C)=O)c3ncc(-c4cccc(C(C)=O)c4)n3c2)c1 | -0.237% (inactive)
2 | O=C1/C(=C/c2ccc(F)cc2)SC(=S)N1NS(=O)(=O)c1ccccc1 | -65.3% (active)
3 | O=C(Nc1ccc(N2CCOCC2)cc1)c1cccc2c(-c3ccc(F)c(F)c3)coc12 | 5.02% (inactive)
4 | Cc1ccc(N=Cc2c(O)cc(C)oc2=O)c(C)c1 | -7.86% (inactive)
5 | Cn1c(=O)[nH]c(=O)c2c1[nH]c(=S)n2Cc1ccccc1 | -85.5% (active)
6 | CC1(C(=O)Nc2ccc3c(c2)OCCO3)CCN1C(=O)Cc1cc(F)ccc1F (stereo not drawn) | 2.77% (inactive)
7 | CCCCCNC(=O)C(c1ccc(OC)cc1)n1c(=O)c(-c2ccccc2)nc2ccccc21 (stereo not drawn) | 8.24% (inactive)
8 | OC(c1ccccc1)c1nc(-c2cnc3ccccc3c2)cs1 (stereo not drawn) | -0.318% (inactive)
9 | CCc1nc2ccc(C(=O)Nc3cc(-c4ccccc4)ccc3OC)cn2c1N(CC)CC(=O)N(C)C | 1.18% (inactive)
10 | CCOc1cccc(/C=N/N2C(=O)CSC2=S)c1O | -51.6% (active)
11 | O=C(Nc1ccccc1)c1ccccc1Br | 2.77% (inactive)
12 | COc1cccc(/C=N\NC(=O)C2=NNC(=O)C2C)c1O (stereo not drawn) | -72.8% (active)
13 | COCCNc1nc(Nc2ccccc2Cl)c2sc(-c3ccccc3)cc2n1 | -2.99% (inactive)
14 | C[C@H](CO)N1C[C@H](C)[C@H](CN(C)C(=O)c2ccncc2)OCc2ccccc2-c2c(n(C)c3ccccc23)C1=O | 0.39% (inactive)
15 | COC(=O)c1ccc(CN2C(=O)C(Cc3ccccc3)ON=C2c2ncccc2C)o1 (stereo not drawn) | -4% (inactive)
16 | CCc1nc2ccc(C(=O)NC3CCN(Cc4ccccc4)CC3)cn2c1N(CC)CCOC | -1.84% (inactive)
17 | COc1ccc(C(O)c2nc(-c3ccc4c(c3)OCO4)cs2)cc1 (stereo not drawn) | -1.53% (inactive)
18 | CCCOc1ccc(Cn2c(O)cc(=O)[nH]c2=O)cc1 | -26.6% (inactive)
19 | CC(C)(C)c1nnc2sc(SCC(O)=C(C#N)c3nc4ccccc4[nH]3)nn2c1=O | -56.5% (active)
20 | CCc1nnc(NS(=O)(=O)c2ccc(NC(=S)NC(=O)/C=C/c3cccs3)cc2)s1 | -51.8% (active)
21 | C#CCOCCOCCOCCNc1nc(N2CCN(C(=O)Cn3cc(CCO)nn3)CC2)nc(N2CCN(C(=O)Cn3cc(CCCN=C(N)N)nn3)CC2)n1 | 1.27% (inactive)

Row | Structure (SMILES) | max response
22 | COc1ccc(S(=O)(=O)/N=C2\C=C(NS(=O)(=O)c3ccccc3)C(=O)c3ccccc32)cc1 | -64.4% (active)
23 | O=C1c2cccnc2C(=O)N1Cc1cccs1 | 0.461% (inactive)
24 | COc1ccc(CC(=O)N/N=C/c2cc([N+](=O)[O-])cc(Br)c2O)cc1 | -27.2% (inactive)
25 | CCCCc1c(-c2ccc(Cl)cc2)ncn1CCc1ccccc1OC | 19% (inactive)
26 | CCCCNC(=O)C[C@@H]1C[C@@]2(C(=O)OCC)CCC=C2N(Cc2ccco2)C1=O | -0.539% (inactive)
27 | CCOP(=O)(OCC)C(Cc1ccccc1)N=C(c1ccccc1)c1ccccc1 (stereo not drawn) | 10.7% (inactive)
28 | CC(=O)c1cc(-c2ccccc2)[nH]c1N1CCCC1 | -3.68% (inactive)
29 | CC(=O)OC[C@@H]1CN(Cc2ccccc2)C[C@H](n2cnc3c(NCc4ccco4)ncnc32)O1 | -7.06% (inactive)
30 | Fc1ccc(/C=N/n2c(COc3ccccc3)n[nH]c2=S)cc1 | 5.11% (inactive)
31 | CC(C)C[C@H]1CNC(=S)N1C[C@H]1CCCN1C[C@H](Cc1ccc(O)cc1)N1C[C@H](Cc2ccc(O)cc2)N(CC2CCCCC2)C1=S | -6.15% (inactive)
32 | CC(Sc1ccc(S(=O)(=O)N2CCN(C)CC2)cn1)C(=O)NC1CCCC(C)C1C (stereo not drawn) | 0.777% (inactive)
33 | CC=CCn1c(SCCCc2ccccc2)nc2c1c(=O)[nH]c(=O)n2C | -3.45% (inactive)
34 | Cc1ccc([C@H]2N[C@]3(CCCN(CC4CCCCC4)C3=O)[C@H]3C(=O)N(Cc4ccccc4)C(=O)[C@@H]23)cc1 | -7.84% (inactive)
35 | O=C(NCc1ccc(F)cc1)c1cc(C2CCCCN2C(=O)c2cccs2)on1 (stereo not drawn) | -3.15% (inactive)
36 | CCC1(C)Cc2c(sc3[nH]c(=S)n(Cc4ccccc4)c(=O)c23)CO1 (stereo not drawn) | -15.7% (inactive)
37 | CCOC(=O)c1ccc(COC(=O)c2cc(=O)[nH]c3ccccc23)o1 | 0.0752% (inactive)
38 | O=C(COc1ccccc1Cl)Nc1ccc(C(=O)c2ccc(C(=O)O)cc2)cc1 | -70.5% (active)
39 | CCOc1cccc(/C=N/NC(=S)NCCN2CCOCC2)c1O | -0.183% (inactive)
40 | O=C(Nc1ccc(Cl)c(C(F)(F)F)c1)C1Cc2c(-c3ccccc3Oc3ccccc3)ccnc2O1 (stereo not drawn) | 6.93% (inactive)
41 | CC(C)C[C@@H]1Cc2[nH][nH]c(=O)c2[C@H](CCc2ccccc2)O1 | 19.9% (inactive)
42 | Cc1cc(C)n2c(Nc3c(C)cccc3C)c(CCc3ccccc3)nc2n1 | 0.703% (inactive)

Row | Structure (SMILES) | max response
43 | COC(=O)[C@@]12C[C@@H](CC(=O)NCc3cccc(C(F)(F)F)c3)C(=O)N(Cc3ccco3)C1=CCC(C)(C)C2 | -1.12% (inactive)
44 | CCCCCn1nnnc1C1c2ccccc2C(=O)N1Cc1ccco1 (stereo not drawn) | -0.242% (inactive)
45 | COc1cc(N2C(=O)CSC2=S)cc(OC)c1OC | 0.509% (inactive)
46 | COC(=O)C1=C(C)N(C)C(=O)NC1c1ccc([N+](=O)[O-])o1 (stereo not drawn) | -6.27% (inactive)
47 | COc1cccc(NC(=O)NCCN2CCCCC2)c1 | 3.3% (inactive)
48 | Cc1ccc(C(=O)N2CCCc3ccccc32)c(Cl)c1 | 0.412% (inactive)
49 | O=C(Nc1ccc2ccccc2c1[N+](=O)[O-])c1ccccc1 | -2.74% (inactive)
50 | COc1cc(/C=C2\C(=N)N3N=C(CC(=O)N4CCOCC4)SC3=NC2=O)cc(OC)c1OC | 1.99% (inactive)
51 | CCN(CC)CCNC(=O)c1ccc(NC(=O)c2cc(-c3ccncc3)nc3ccccc23)cc1 | -5.2% (inactive)
52 | O=C(Nc1ccccc1)C1CCN(C(=O)c2ccc(Br)cc2)CC1 | -5.42% (inactive)
53 | CCCC(=O)N1CCC1(C)C(=O)NCc1ccc(SC)cc1 (stereo not drawn) | 0.695% (inactive)
54 | O=C1Nc2cc(C(=O)N3CCC(N4CCCCC4)CC3)ccc2S/C1=C\c1ccccc1 | -1.98% (inactive)
55 | Cc1ccc(C(=O)O)cc1-c1ccc(/C=C2\SC(=O)N(CC(=O)Nc3ccc4c(c3)OCO4)C2=O)o1 | -59.9% (active)
56 | O=C(COc1ccc(Br)cc1)OCC(=O)c1ccc[nH]1 | 1.45% (inactive)
57 | Cc1cc(NC(=O)CN2CCCC(C)C2)n(-c2nc3ccccc3s2)n1 (stereo not drawn) | 14.1% (inactive)
58 | O=c1[nH]c(=O)n(Cc2ccco2)c2c1C(C(F)(F)F)(C(F)(F)F)N=C(c1ccco1)N2 | -76.9% (active)
59 | Cc1nn(CC(=O)Nc2ccc3c(c2)OCO3)c(C)c1[N+](=O)[O-] | 1.6% (inactive)
60 | COc1ccc(Br)c(Cn2c(C)c(C(=O)NCc3cccs3)sc2=O)c1 | 0.248% (inactive)
61 | COCCNC(=O)Nc1ccc2nc(-c3ccco3)c(-c3ccco3)nc2c1 | -88.9% (active)
62 | O=C(NCc1cccnc1)c1cc(C2CCCN(C(=O)CCCc3ccccc3)C2)on1 (stereo not drawn) | 1.02% (inactive)
63 | Cc1cc2nc(-c3ccc(F)cc3)c(Cc3ccsc3)n2c(C)c1Br | 7.62% (inactive)

Row | Structure (SMILES) | max response
64 | CC1(C(=O)NS(=O)(=O)c2cccs2)CCN1C(=O)Cc1ccc(-c2ccccc2)cc1 (stereo not drawn) | -0.507% (inactive)
65 | CCOC(=O)c1sc(=S)n2c1[nH]c(=O)c1ccc(C(=O)OC)cc12 | -52.6% (active)
66 | COc1ccccc1CNc1nc(Nc2ccccc2Cl)c2sccc2n1 | -3.83% (inactive)
67 | COc1cc(=O)[nH]c(=O)n1C(=O)Cc1ccccc1 | -54.9% (active)
68 | O=C(Cn1cnc2c(OCc3ccccc3)ncnc21)NCCCn1ccnc1 | 1.01% (inactive)
69 | CNc1cnc(-c2cc(OC)c(OC)c(OC)c2)cn1 | 1.71% (inactive)
70 | C[C@@H]1CN([C@@H](C)CO)C(=O)CCCn2nncc2CO[C@@H]1CN(C)S(=O)(=O)c1ccc(-c2ccccc2)cc1 | -0.942% (inactive)
71 | CCc1c(C)nc2cc(-c3cccs3)[nH]n2c1=O | -0.23% (inactive)
72 | CCCC(=O)N1CCC1(C)C(=O)NCc1ccc(C(C)C)cc1 (stereo not drawn) | -1.03% (inactive)
73 | Cc1ccc(CSCC(=O)N(C)CC(=O)Nc2cccc(F)c2)cc1 | 4.92% (inactive)
74 | O=S1(=O)C[C@@H](N2CCN(CCO)CC2)[C@H](COCc2ccccc2)N1 | -1.64% (inactive)
75 | Cc1ccc(Cn2c(C)nc3c(c2=O)c2nc4ccccc4nc2n3Cc2ccco2)cc1 | -62.3% (active)
76 | CCCNC(=O)c1cc2c(c(-c3cccc(-c4ccc(C#N)cc4)c3)n1)[C@@H](CCO)N(C(=O)CC)C2 | -0.337% (inactive)
77 | Clc1ccccc1Nc1nc(NCc2cccs2)nc2ccsc12 | -4.54% (inactive)
78 | COc1cc(OC)cc(-c2nnc(SCC(=O)Nc3ccc(C(=O)O)cc3)s2)c1 | -16.4% (inactive)
79 | CCCCOCCCNC(=O)C[C@@H]1C[C@@]2(C(=O)OC)CCCCC=C2N(CCC2=CCCCC2)C1=O | 17.9% (inactive)
80 | O=C(c1ccc(Cl)s1)N(Cc1nnc(-c2ccccc2Cl)o1)C1CC1 | 3.41% (inactive)
81 | CN1OC[C@@H]2CN(C(=O)c3cccnc3)[C@H](c3ccc(N4CCCCC4)cc3)C[C@@H]21 | -1.25% (inactive)
82 | COc1ccc(OC)c(CN2C(=O)CCC2(C)c2nnnn2Cc2ccccc2)c1 (stereo not drawn) | 2.57% (inactive)
83 | CCSc1nc(O)c(C(c2cccc(OC)c2)c2c(O)nc(SCC)[nH]c2=O)c(=O)[nH]1 | -58.8% (active)
